# Reference: ChEMBL document CHEMBL3988442, “University of Dundee, Small-Polar-MMV Screening Library” (2021)
# Assays:
# [1] = molecular target: T1, Aspartate--tRNA(Asp/Asn) ligase (Mycobacterium tuberculosis (strain ATCC 25618 / H37Rv)) (UniProt P9WFW3); test: Assay for Asp RNA synthetase-1 from Mycobacterium tuberculosis; assay type: functional; parameters: scale not given: direction of the effect not stated beside the values; conditions: 30 µM; note: in the data most compounds retested in dose-response had high values
# T1 sequence (whole entry): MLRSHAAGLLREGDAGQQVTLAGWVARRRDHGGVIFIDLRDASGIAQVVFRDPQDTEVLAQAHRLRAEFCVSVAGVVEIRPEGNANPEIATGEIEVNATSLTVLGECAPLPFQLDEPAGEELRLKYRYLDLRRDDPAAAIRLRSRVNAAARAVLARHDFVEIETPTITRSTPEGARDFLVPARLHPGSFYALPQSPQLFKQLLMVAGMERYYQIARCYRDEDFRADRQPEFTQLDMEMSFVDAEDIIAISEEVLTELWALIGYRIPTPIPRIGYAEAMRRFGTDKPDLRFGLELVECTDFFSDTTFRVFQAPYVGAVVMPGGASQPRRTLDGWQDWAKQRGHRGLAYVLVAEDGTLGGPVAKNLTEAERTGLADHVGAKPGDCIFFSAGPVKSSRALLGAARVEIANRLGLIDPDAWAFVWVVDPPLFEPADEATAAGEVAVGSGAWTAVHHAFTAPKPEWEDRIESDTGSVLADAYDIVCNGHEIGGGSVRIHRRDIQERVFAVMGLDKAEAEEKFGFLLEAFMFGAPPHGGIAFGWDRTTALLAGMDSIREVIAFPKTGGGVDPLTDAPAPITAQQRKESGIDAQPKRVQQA
# [2] = molecular target: Shiga toxin 2 (Escherichia coli O157:H7) (UniProt P09385+P09386); test: E. coli 0.157:H7 Shiga Toxin SOP - stx2 screening assay; assay type: functional; parameters: scale not given: direction of the effect not stated beside the values; conditions: 30 µM
SMILES,Percent Effect [1] [%],Percent Effect [2] [%]
COc1cc(CNC(=O)CNc2cc(Cl)ccc2OC)ccn1,3.88,20.6
Cc1ccc(CN2CCc3ncnc(C4CCOC4)c3CC2)s1 (stereo not drawn),1.05,-15.3
Cc1nnc(NC(=O)NCc2cccnc2N(C)C)s1,-2.76,-16.1
Cc1nccn1C1CCCN(C(=O)c2ccc3c(c2)NC(=O)CO3)C1 (stereo not drawn),-2.02,24.5
COc1ccc(C(=O)NCCc2nnc3ccccn23)c(OC)c1,3.2,-5.45
CCNC(=O)[C@@H]1C[C@@H](NC(=O)c2cccnc2O)CN1Cc1ccsc1,-2.94,19.7
O=C(NCCOc1ncc(Cl)cc1Cl)c1ccncc1F,-3.03,1.2
c1csc(-c2nc(CNC3CCc4ncnn4C3)co2)c1 (stereo not drawn),1.3,-1.44
CC(C)c1nc(CN(C)C2CCN(Cc3nc(C4CC4)no3)C2)no1 (stereo not drawn),5.06,-26.4
CCOc1ncccc1C(=O)N1CCCCC1c1nccs1 (stereo not drawn),-1.77,2.91
COc1cccc(CC(=O)N2CCc3ncnc(NC(C)C)c3CC2)c1,-0.351,-3.19
CC(O)CN1CCN(C(=O)c2ccc(N(C)C)nn2)CC1 (stereo not drawn),-6.65,-70.5
COc1ccc(C2CC(=O)Oc3cc(C)[nH]c(=O)c32)cc1 (stereo not drawn),0.232,-8.78
C[C@@H]1C[C@@H]2CCN(C(=O)c3cnccn3)C[C@H]2O1,0.69,-15.2
CS(=O)(=O)N1Cc2nccn2CC(Cn2ncccc2=O)C1 (stereo not drawn),1.17,-8.61
Cc1ccc(NS(=O)(=O)c2cc3c(c(C(=O)O)c2)OCCO3)c(F)c1,-2.58,-5.6
COc1cccc(OC)c1C(=O)N1CCN(c2ccccc2F)CC1,1.49,35.2
c1ccc(-n2nnnc2CN2CCCC(Cn3cncn3)C2)cc1 (stereo not drawn),2.98,6.15
CC(C)c1noc(C(C)N2CCN(Cc3ccccc3C#N)CC2)n1 (stereo not drawn),-1.01,12.5
CC(=O)Nc1nc(C(=O)N2CCCC2c2noc(C)n2)cs1 (stereo not drawn),0.425,-22.5
Cc1cnn(CC2CCCN2C(=O)c2cccc(-n3cnnn3)c2)c1 (stereo not drawn),-7.68,9.64
CCCC(=O)N1CCC2(CC1)CC(NC(C)=O)c1ccccc1O2 (stereo not drawn),-5.26,-24.9
Cc1noc([C@H]2C[C@@H]3CCN(CC4CC4)C[C@H]3O2)n1,6.95,-8.04
CC(C)CCCNC(=O)Nc1ccc(F)c(C(N)=O)c1,-3.06,-45.5
CN(Cc1nnc(C2CC2)n1C)C1CCN(Cc2ccon2)C1 (stereo not drawn),12.3,14.2

SMILES,Percent Effect [1] [%],Percent Effect [2] [%]
COCc1cn([C@@H]2c3ccccc3C3(CCNCC3)[C@H]2O)nn1,3.45,8.95
CCOc1nnc(CN(C)CC2CCCN2c2cccnn2)s1 (stereo not drawn),-1.14,-14.4
O=C(NC1CC1)[C@@H]1CCO[C@@H]2CCN(C3CCOCC3)C[C@@H]21,-3.45,-22
Cc1ccc(CN2CCCn3c(nc(Cn4cncn4)cc3=O)C2)s1,-1.14,-10.9
OCCOCCN1CCCC1c1nc2cc(F)ccc2[nH]1 (stereo not drawn),-5.15,-4.14
CCC(CNC(=O)c1ccc(Br)o1)N1CCc2ccccc2C1 (stereo not drawn),1.73,8.06
CCOc1ncccc1C(=O)N1CCCC(c2nccn2CCOC)C1 (stereo not drawn),-4.25,-0.308
Cc1ccc(N2CC3(CCN(c4nccs4)C3)C2)nn1,-3.76,-64.2
NC(=O)COc1cccc(C(=O)N2CCCC(n3ccnc3)C2)c1 (stereo not drawn),0.962,-19.9
O=C(CN1CCCC1Cn1cncn1)Nc1cccnc1 (stereo not drawn),1.28,9.88
CN(C)c1ccc(CNC(=O)c2ccc(Cl)cc2F)cc1,-7.82,0.494
Cc1noc(Cl)c1CCC(=O)N1CCN(c2ncccn2)CC1,-3.2,36
Cc1nc(C)n(CC2CCCN2Cc2cc(C)on2)n1 (stereo not drawn),8.96,8.12
CC(C)NC(=O)Nc1ccc(CNCc2cccc(C#N)c2)cc1,0.232,-108
Cc1nn(C)c(C)c1C1CCCN1C(=O)CCNc1ncccn1 (stereo not drawn),6.63,13.4
c1ccc(-n2ccc(CN3CCCC3Cn3cccn3)n2)cc1 (stereo not drawn),4.81,-19.3
Cc1ncc(CNCC2CCCN2c2cccnn2)s1 (stereo not drawn),0.684,-14.7
CN(Cc1ccccc1O)C(=O)NC1CCCN(c2ncccn2)C1 (stereo not drawn),-4.06,34
CC(C)c1noc(C(C)N2CCN(Cc3ccsc3)CC2)n1 (stereo not drawn),-3.93,27.9
Cn1cc(CN2CC[C@H](O)[C@@H]2Cc2ccncc2)cn1,-1.6,-6.08
COCCn1cc(C(=O)N2CCCC2c2cccc(F)c2)ccc1=O (stereo not drawn),0.301,-4.86
CCOc1ccc(CN(C)C(=O)NC(C)c2nncn2C)cc1 (stereo not drawn),0.975,-14.2
c1ccc(NCc2cn3c(n2)CN(Cc2cccnc2)CC3)nc1,-1.64,-39.5
Cc1cccnc1NCCNC(=O)[C@H]1CNC[C@@H](C(=O)N2CCCC2)C1,-0.342,-7.88
Cc1ncnc2c1CCN(Cc1ccccn1)CC2,1.8,-19.4

SMILES,Percent Effect [1] [%],Percent Effect [2] [%]
Cc1ccc(-c2nc(CCNC(=O)NC3CCN(C)CC3)co2)cc1,-3.19,3.52
CC(C)Oc1cccc(C(O)CNC(=O)CCc2ccncc2)c1 (stereo not drawn),-1.28,-21.1
CSc1ncccc1C(=O)N1CCC(c2nc3c(C)cccc3[nH]2)CC1,3.63,-17.2
CCn1c(Nc2ccccc2OC)nc2c(C)nn(C)c2c1=O,-3.4,-16.8
Cc1cc(N2CCCN(C(=O)Cc3csc(C)n3)CC2)ccn1,0.502,3.59
CCOc1ccccc1-c1noc(CN2CC(n3cccn3)C2)n1,0.259,34.8
O=C(COc1coc(CN2CCCCCC2)cc1=O)c1ccccc1,-4.01,-112
O=C(CCC1CCCC1)N1CCC(c2ncc3c(n2)CCNC3)CC1,-3.47,-54.5
Cc1cnn(CCC(=O)N2CCCN(c3cccnn3)CC2)c1,-0.568,-11.6
CCCNC(=O)CSc1nnc2[nH]c(=O)cc(CC)n12,-6.58,-11.3
CCc1nc(CNCC2CCCN2c2cc(NC)ncn2)cs1 (stereo not drawn),-0.456,-5.66
CCCc1cc(=O)n(CC(N)=O)c(-n2nc(C)cc2C)n1,3.6,-3.82
Cc1nc(-c2ccccc2)sc1C(=O)NCCNc1ncccn1,-2.89,28.3
CC(C)C(C(=O)N1CCN(Cc2ccncc2)CC1)n1cncn1 (stereo not drawn),7.46,-21.4
O=C(NC1CCC1)[C@@H]1CCO[C@@H]2CCN(CCc3ccccc3)C[C@H]21,-2.94,-26.8
Cc1cc(NC(=O)CCN(CC2CCOC2)C2CC2)no1 (stereo not drawn),-6.8,-16.3
CC(O)CN1CCN(C(=O)c2ccn(-c3cccc(Cl)c3)n2)CC1 (stereo not drawn),-5.25,7.58
O=C(NCCOc1cccc(Cl)c1)C1CC(=O)N(CC2CC2)C1 (stereo not drawn),0,-10.5
Cc1ncsc1CN1CC[C@H]2OCC[C@@]2(C(=O)NC(C)C)C1,2.43,-7.46
CC(C)n1[nH]c(=O)c2c1NC(=O)CC2c1cccnc1 (stereo not drawn),-1.05,-6.55
Cn1cc(C(=O)N2CCCC(Cc3nccs3)C2)cn1 (stereo not drawn),2.4,14.9
CS(=O)(=O)N1CCC(NC(=O)COc2ccc(Cl)c(Cl)c2)CC1,1.23,-20.3
CCN1CCN(C(=O)C(C)N2CCN(Cc3nccn3C)CC2)CC1 (stereo not drawn),0.262,-3.01
CCCc1noc(CCC(=O)N2CCCC2c2noc(C3CC3)n2)n1 (stereo not drawn),-2.66,6.31
